The target of assay [1] is Sphingosine kinase 1 (Homo sapiens) (UniProt Q9NYA1). The settings on record: at 1 µM.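 Note: mean SPHK1 inhibition value reported from the GSK PKIS kinase panel screen.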
Assay [2] deals with T1, Sphingosine kinase 2 (Homo sapiens) (UniProt Q9NRA0).
T1 sequence (whole entry): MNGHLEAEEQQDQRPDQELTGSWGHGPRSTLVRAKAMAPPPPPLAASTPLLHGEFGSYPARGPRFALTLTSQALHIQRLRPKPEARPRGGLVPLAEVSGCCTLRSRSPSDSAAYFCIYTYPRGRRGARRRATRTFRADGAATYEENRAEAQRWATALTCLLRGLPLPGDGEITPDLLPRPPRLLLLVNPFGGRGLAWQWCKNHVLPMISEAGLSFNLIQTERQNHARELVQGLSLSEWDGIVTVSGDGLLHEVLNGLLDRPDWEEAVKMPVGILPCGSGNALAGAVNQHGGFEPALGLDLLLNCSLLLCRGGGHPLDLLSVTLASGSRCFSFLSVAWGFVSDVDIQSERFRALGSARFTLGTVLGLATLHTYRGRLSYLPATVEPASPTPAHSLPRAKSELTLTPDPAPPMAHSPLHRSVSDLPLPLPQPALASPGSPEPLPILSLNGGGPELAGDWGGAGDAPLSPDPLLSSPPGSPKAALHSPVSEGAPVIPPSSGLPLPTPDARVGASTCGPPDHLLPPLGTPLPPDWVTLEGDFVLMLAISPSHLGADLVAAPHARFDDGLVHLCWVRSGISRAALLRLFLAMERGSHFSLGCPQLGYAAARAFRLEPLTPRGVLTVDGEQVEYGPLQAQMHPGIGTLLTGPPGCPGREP
The note with it: at 0.1 µM.

In assay [3] the target is T1, Sphingosine kinase 2 (Homo sapiens). The note with it: at 1 µM.
Assay [4] deals with Casein kinase II subunit alpha (Homo sapiens) (UniProt P68400). The note with it: at 0.1 µM.
Casein kinase II subunit alpha (Homo sapiens), sequence (P68400 whole entry, looked up): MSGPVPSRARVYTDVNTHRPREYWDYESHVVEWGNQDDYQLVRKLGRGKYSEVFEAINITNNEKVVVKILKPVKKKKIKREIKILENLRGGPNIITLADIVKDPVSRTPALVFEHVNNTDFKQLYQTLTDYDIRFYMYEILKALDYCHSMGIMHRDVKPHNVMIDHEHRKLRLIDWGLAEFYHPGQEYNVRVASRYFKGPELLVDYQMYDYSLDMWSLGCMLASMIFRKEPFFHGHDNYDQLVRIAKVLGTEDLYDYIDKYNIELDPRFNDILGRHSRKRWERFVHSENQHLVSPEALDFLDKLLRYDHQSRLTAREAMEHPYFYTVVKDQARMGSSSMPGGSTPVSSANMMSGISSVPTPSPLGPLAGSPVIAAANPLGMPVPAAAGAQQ
Assay [5] has the same target. The note with it: at 1 µM.
Assay [6] concerns the target T2, Inhibitor of nuclear factor kappa-B kinase subunit alpha (Homo sapiens) (UniProt O15111).
T2 sequence (whole entry): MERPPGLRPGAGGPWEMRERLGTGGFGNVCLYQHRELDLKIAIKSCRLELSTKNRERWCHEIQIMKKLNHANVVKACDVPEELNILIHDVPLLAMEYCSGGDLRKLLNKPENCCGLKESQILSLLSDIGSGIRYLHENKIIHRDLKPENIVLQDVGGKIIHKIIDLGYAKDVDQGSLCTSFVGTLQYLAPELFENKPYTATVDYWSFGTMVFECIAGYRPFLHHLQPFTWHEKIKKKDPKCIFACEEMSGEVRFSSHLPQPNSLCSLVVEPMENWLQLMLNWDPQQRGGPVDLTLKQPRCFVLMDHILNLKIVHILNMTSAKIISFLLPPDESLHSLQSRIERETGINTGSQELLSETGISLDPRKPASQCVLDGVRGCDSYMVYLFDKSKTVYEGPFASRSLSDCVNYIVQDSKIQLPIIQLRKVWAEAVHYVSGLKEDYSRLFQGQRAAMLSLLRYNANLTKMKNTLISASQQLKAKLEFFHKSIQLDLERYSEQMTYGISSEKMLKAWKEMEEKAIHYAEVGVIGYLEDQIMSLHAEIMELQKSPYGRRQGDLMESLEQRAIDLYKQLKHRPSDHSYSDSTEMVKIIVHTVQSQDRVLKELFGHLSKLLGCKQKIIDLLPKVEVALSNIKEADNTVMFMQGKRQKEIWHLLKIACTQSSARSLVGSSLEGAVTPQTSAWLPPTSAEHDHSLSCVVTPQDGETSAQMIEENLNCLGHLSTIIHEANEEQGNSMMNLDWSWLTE
The note with it: at 0.1 µM.

The target of assay [7] is T2, Inhibitor of nuclear factor kappa-B kinase subunit alpha (Homo sapiens). The settings on record: at 1 µM.
Assay [8] concerns the target T3, Inhibitor of nuclear factor kappa-B kinase subunit beta (Homo sapiens) (UniProt O14920).
T3 sequence (whole entry): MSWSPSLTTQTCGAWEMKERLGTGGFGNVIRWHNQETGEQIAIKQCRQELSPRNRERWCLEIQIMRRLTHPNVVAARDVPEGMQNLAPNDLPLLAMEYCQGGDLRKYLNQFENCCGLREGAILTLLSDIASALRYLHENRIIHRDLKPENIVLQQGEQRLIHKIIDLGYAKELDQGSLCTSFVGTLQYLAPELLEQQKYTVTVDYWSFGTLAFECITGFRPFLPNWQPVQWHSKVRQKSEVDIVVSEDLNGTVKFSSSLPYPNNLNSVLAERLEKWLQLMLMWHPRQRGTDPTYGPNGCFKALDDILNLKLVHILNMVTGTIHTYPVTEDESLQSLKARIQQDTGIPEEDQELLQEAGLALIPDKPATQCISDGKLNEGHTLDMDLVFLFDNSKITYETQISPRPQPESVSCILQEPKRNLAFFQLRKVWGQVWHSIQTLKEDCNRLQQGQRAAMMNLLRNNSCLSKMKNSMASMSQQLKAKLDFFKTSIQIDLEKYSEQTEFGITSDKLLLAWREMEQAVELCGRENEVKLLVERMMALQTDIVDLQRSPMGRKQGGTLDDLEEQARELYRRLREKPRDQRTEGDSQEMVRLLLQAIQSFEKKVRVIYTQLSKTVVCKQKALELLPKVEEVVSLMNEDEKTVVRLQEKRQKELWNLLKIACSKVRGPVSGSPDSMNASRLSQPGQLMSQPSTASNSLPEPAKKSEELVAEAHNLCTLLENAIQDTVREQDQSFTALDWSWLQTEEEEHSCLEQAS
The note with it: at 0.1 µM.

Assay [9] addresses T3, Inhibitor of nuclear factor kappa-B kinase subunit beta (Homo sapiens). The note with it: at 1 µM.
The target of assay [10] is T4, Inhibitor of nuclear factor kappa-B kinase subunit epsilon (Homo sapiens) (UniProt Q14164).
T4 sequence (whole entry): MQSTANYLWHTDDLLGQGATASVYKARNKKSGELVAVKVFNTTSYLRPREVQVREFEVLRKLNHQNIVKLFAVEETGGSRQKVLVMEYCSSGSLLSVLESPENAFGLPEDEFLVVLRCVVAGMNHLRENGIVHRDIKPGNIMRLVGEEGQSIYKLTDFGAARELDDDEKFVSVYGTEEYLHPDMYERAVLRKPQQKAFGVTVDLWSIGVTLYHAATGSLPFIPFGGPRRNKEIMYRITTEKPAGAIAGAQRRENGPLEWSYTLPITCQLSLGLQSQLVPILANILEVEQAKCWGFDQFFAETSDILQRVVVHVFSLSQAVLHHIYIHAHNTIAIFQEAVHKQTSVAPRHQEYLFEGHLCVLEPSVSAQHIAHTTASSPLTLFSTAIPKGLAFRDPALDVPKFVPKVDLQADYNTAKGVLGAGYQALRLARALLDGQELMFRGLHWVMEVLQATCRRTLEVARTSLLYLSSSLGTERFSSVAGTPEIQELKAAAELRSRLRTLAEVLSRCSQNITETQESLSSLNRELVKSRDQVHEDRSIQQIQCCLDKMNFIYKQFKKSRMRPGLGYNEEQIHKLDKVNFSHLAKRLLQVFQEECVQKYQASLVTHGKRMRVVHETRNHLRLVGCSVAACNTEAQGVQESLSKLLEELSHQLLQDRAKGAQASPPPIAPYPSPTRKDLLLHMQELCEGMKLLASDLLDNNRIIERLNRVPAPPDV
The settings on record: at 0.1 µM.

Assay [11] addresses T4, Inhibitor of nuclear factor kappa-B kinase subunit epsilon (Homo sapiens). The settings on record: at 1 µM.
The target in assay [12] is T5, Serine/threonine-protein kinase Nek1 (Homo sapiens) (UniProt Q96PY6).
T5 sequence (whole entry): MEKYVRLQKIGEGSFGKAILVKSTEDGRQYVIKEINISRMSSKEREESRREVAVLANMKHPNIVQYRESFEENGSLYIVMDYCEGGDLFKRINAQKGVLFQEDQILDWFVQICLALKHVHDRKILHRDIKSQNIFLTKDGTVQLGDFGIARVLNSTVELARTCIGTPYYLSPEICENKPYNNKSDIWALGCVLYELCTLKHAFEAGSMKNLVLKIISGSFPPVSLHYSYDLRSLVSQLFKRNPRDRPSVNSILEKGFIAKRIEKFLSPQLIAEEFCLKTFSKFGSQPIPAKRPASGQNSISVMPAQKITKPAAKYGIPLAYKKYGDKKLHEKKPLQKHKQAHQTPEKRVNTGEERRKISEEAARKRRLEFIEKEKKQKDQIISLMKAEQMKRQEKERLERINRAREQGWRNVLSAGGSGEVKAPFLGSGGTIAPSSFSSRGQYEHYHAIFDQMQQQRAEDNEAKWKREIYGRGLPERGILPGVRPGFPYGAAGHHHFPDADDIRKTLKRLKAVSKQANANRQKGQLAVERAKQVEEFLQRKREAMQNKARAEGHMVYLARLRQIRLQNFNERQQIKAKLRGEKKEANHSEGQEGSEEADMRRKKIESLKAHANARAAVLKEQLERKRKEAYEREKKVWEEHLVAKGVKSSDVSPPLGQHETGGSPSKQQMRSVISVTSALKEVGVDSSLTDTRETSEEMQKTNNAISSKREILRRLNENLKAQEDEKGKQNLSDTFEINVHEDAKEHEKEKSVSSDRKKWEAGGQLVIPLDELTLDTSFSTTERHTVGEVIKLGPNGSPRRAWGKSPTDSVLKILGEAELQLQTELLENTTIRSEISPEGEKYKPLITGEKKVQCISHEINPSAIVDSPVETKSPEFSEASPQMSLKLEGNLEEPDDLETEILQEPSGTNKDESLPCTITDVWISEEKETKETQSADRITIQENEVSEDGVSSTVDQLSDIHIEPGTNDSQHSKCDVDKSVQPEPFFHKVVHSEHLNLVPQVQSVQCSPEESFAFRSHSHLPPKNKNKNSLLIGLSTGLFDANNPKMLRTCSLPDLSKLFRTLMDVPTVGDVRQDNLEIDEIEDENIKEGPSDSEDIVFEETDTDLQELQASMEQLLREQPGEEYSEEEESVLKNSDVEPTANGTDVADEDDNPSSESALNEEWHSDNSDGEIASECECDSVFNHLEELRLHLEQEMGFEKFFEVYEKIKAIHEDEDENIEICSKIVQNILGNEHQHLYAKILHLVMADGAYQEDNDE
The note with it: at 0.1 µM.

Assay [13] has as its target T5, Serine/threonine-protein kinase Nek1 (Homo sapiens). The note with it: at 1 µM.
For assay [14], the target named is T6, Serine/threonine-protein kinase Nek2 (Homo sapiens) (UniProt P51955).
T6 sequence (whole entry): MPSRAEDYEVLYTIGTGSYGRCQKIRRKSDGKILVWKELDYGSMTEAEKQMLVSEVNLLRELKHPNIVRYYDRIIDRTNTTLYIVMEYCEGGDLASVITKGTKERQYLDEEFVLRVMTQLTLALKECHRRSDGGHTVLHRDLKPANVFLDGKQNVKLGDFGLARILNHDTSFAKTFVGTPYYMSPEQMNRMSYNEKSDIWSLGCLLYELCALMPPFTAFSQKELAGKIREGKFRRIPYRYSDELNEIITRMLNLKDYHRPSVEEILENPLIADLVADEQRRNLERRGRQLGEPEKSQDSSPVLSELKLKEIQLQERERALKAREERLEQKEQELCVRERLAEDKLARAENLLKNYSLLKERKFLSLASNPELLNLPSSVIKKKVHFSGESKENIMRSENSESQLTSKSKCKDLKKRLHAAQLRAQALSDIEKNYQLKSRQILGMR
The settings on record: at 0.1 µM.

In assay [15] the target is T6, Serine/threonine-protein kinase Nek2 (Homo sapiens). The settings on record: at 1 µM.
Assay [16] addresses Serine/threonine-protein kinase Nek6 (Homo sapiens) (UniProt Q9HC98). The settings on record: at 0.1 µM.
The target is the same in assay [17]. The settings on record: at 1 µM.
The target in assay [18] is Serine/threonine-protein kinase Nek7 (Homo sapiens) (UniProt Q8TDX7). The note with it: at 0.1 µM.
Serine/threonine-protein kinase Nek7 (Homo sapiens), sequence (Q8TDX7 whole entry, looked up): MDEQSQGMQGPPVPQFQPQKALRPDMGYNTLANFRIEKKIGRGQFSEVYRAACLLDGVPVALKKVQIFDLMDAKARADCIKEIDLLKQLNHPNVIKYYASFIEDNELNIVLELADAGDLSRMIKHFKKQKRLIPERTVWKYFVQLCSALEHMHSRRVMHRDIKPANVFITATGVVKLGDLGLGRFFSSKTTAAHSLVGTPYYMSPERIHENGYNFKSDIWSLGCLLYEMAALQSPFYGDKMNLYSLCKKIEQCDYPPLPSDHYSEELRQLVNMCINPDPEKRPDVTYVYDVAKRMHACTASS
For assay [19] the target is unchanged. The settings on record: at 1 µM.
Assay [20] has as its target T7, Serine/threonine-protein kinase Nek9 (Homo sapiens) (UniProt Q8TD19).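 Note: reported value is the mean percent inhibition of NEK9.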
T7 sequence (whole entry): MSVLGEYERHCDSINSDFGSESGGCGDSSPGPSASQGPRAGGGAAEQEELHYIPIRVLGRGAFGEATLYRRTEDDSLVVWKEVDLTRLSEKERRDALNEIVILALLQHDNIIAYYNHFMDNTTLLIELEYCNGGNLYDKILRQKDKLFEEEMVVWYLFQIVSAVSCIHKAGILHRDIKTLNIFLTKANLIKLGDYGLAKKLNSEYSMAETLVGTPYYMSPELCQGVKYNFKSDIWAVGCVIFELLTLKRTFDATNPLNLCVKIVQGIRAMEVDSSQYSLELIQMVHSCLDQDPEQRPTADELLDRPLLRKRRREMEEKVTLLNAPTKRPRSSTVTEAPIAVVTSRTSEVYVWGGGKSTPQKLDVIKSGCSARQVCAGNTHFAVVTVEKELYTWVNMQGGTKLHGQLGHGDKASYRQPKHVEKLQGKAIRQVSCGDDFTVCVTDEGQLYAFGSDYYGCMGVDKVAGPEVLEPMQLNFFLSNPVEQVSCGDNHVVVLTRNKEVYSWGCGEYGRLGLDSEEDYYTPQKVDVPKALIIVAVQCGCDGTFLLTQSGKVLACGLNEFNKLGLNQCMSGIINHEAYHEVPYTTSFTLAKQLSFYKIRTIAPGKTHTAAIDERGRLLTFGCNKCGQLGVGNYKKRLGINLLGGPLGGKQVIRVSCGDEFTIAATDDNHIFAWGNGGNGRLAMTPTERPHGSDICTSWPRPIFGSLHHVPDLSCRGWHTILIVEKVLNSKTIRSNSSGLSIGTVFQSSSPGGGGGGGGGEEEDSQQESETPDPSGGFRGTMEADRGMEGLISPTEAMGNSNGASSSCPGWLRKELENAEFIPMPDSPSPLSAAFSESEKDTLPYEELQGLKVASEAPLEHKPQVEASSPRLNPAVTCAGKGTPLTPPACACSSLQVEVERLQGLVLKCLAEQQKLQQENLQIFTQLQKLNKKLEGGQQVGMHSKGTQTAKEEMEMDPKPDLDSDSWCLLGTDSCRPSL
The note with it: at 0.1 µM.

Drawing on ChEMBL document CHEMBL1961873, “Compounds: GSK PKIS; Assays: Nanosyn kinase panel” (2012), this text covers inhibition for one molecule.

Serine/threonine-protein kinase Nek6 (Homo sapiens), sequence (Q9HC98 whole entry): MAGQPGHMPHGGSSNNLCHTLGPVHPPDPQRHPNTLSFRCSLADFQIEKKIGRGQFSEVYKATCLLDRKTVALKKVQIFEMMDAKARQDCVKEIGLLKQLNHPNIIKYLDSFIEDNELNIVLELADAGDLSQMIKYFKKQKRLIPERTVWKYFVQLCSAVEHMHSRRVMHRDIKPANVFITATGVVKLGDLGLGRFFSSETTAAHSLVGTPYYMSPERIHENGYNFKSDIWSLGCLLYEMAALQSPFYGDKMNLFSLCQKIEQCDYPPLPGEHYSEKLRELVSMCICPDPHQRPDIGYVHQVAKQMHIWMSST
Sphingosine kinase 1 (Homo sapiens), sequence (Q9NYA1 whole entry): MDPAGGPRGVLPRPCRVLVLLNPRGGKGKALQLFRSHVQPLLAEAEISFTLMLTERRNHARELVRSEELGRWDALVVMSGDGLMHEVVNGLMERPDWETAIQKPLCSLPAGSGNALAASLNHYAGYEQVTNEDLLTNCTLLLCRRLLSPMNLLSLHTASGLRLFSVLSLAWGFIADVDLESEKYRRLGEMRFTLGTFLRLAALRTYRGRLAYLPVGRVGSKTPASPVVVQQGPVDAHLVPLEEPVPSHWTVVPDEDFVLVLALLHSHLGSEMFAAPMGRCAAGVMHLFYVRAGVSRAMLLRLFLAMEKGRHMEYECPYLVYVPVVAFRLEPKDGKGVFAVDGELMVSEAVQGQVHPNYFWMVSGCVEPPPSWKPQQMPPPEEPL

One may read the inhibition as the drop in the measured response relative to a control, in per cent. Turning to `COc1ccc(C2=C(N3CCc4ccccc43)C(=O)NC2=O)cc1`, the inhibition in [1] was -5.21%; in assay [2], 0.83%; in assay [3], 0.21%; in [4], 5.6%; in assay [5], 6.96%; in [6] it was 9.04%. Moreover, the inhibition in assay [7] was 6.68%; in assay [8] it was 6.54%; in [9], 3.83%; in assay [10], 13.5%; in assay [11] it was 19.1%; in assay [12] it was 2.77%. For the same molecule, the inhibition in [13] was found to be 5.54%; in assay [14] it was 5.3%; in assay [15], 6.47%; in assay [16], 2.74%; in [17] it was 1.65%; in [18], 3.11%. Besides, the inhibition in assay [19] was 3.74%; in assay [20] it was 11.3%.
